Experimental findings from the supplement of paper PMC6555819 are described below.

Experiment in all cases: PBM binding z-score (relative to random genomic background probes); higher = stronger binding; sequences stand for … in GC…GCGATTGACAGCGTAGAATGAAGG
For assay [1], the system named is FXR:RXRa (NR concentration 270 nM, RXRa partner concentration 90 nM). The gist of the method:
(§1)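 Ligand-free nuclear receptor dimers were applied to custom Agilent 4×180K protein-binding microarrays whose double-stranded probes carried direct-repeat seeds, single-nucleotide variants, half-site ablations and random human genomic background sequences in 34-nt variable regions. Incubation lasted 1 h. Binding z-scores were computed against the random background probes from regression-normalized fluorescence.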

Assay [2] relates to LXRa:RXRa (NR concentration 270 nM, RXRa partner concentration 90 nM). The gist of the method:
as §1

Assay [3] concerns LXRa homodimer (NR concentration 270 nM). An outline of the steps:
as §1

Assay [4] has as its system LXRb:RXRa (NR concentration 270 nM, RXRa partner concentration 90 nM). The gist of the method: as §1
The test system of assay [5] is LXRb homodimer (NR concentration 270 nM). An outline of the steps: as §1
The test system of assay [6] is PPARa:RXRa (NR concentration 270 nM, RXRa partner concentration 90 nM). The gist of the method: as §1
For assay [7], the system named is PPARg:RXRa (NR concentration 180 nM, RXRa partner concentration 90 nM). An outline of the steps:
as §1

The subject of assay [8] is PPARg:RXRa 270nM:90nM, anti-RXR (NR concentration 270 nM, RXRa partner concentration 90 nM). The gist of the method:
as §1

In assay [9] the test system is PPARg:RXRa 30nM:10nM, anti-RXR (NR concentration 30 nM, RXRa partner concentration 10 nM). An outline of the steps: as §1
Assay [10] relates to PPARg:RXRa 90nM:30nM, anti-RXR (NR concentration 90 nM, RXRa partner concentration 30 nM). An outline of the steps:
as §1

Assay [11] concerns PPARg:RXRa DBDmut IVT, anti-RXR (DBD mutation: RXRa K156A/R161A, NR concentration 270 nM, RXRa partner concentration 90 nM). An outline of the steps:
as §1

Assay [12] deals with PPARg:RXRa IVT, anti-PPARg (NR concentration 270 nM, RXRa partner concentration 90 nM). An outline of the steps:
as §1

Assay [13] has as its system PPARg DBDmut:RXRa IVT, anti-PPARg (DBD mutation: PPARg1 K132A/R137A, NR concentration 270 nM, RXRa partner concentration 90 nM). An outline of the steps: as §1
Assay [14] has as its system PPARg DBDmut IVT, anti-PPARg (DBD mutation: PPARg1 K132A/R137A, NR concentration 270 nM). An outline of the steps:
as §1

For assay [15], the system named is PPARg homodimer (NR concentration 180 nM). An outline of the steps:
as §1

In assay [16] the test system is PXR:RXRa (NR concentration 270 nM, RXRa partner concentration 90 nM). The gist of the method:
as §1

The test system of assay [17] is PXR homodimer (NR concentration 270 nM). The gist of the method:
as §1

Assay [18] has as its system RARa:RXR (NR concentration 270 nM, RXRa partner concentration 90 nM). An outline of the steps:
as §1

The subject of assay [19] is RARa homodimer (NR concentration 270 nM). An outline of the steps: as §1
Assay [20] concerns RARb:RXRa (NR concentration 270 nM, RXRa partner concentration 90 nM). An outline of the steps:
as §1

CCTTACGGGTCACTGACAGTTTATAGCATTTGGA: the PBM binding z-score was 5.44 in [1]; 4.17 in assay [2]; 0.494 in assay [3]; 3.4 in assay [4]; -0.118 in assay [5]; 5.18 in assay [6]. The PBM binding z-score in [7] is 4.21; in assay [8], 4.37; in assay [9], 1.57; in assay [10], 3.25; in assay [11], 3.68; in assay [12], 3.57. The PBM binding z-score in assay [13] stood at 0.77; in assay [14], 0.36; in assay [15] it was 2.21; in assay [16] it was 4.38; in assay [17], 0.495; in [18] it was 4.35. The PBM binding z-score stood at 1 in [19] and 3.9 in [20].
For the sequence CCGAGTCGGTTATGGGGCATTCAGGCAACGGTGA, the PBM binding z-score in assay [1] is -0.323; in assay [2], -0.235; in assay [3], -0.49; in assay [4] it was -0.14; in assay [5], -0.656; in assay [6] it was 0.438. Besides, the PBM binding z-score was 0.463 in assay [7]; 1.66 in assay [8]; -0.306 in assay [9]; 0.771 in assay [10]; 0.293 in assay [11]; 0.608 in assay [12]. Further, the PBM binding z-score is -1.56 in [13]; -1.49 in [14]; 0.196 in assay [15]; -0.541 in assay [16]; -0.48 in assay [17]; -0.567 in assay [18]. Moreover, the PBM binding z-score in assay [19] was -0.241; in assay [20], 0.404.
In the case of AGAATGAGGTTATTAACATCAGGGAATTGCGGTC, the PBM binding z-score in assay [1] was 1.93; in assay [2] it was 1.61; in assay [3], 0.0364; in [4], 1.24; in assay [5], 0.0777; in assay [6], 2.63. Besides, the PBM binding z-score in assay [7] amounted to 1.32; in assay [8] it was 1.34; in assay [9], 0.42; in [10] it was 0.938; in assay [11], 2.7; in assay [12] it was 2.3. Besides, the PBM binding z-score is 0.432 in assay [13]; 0.815 in assay [14]; 0.441 in [15]; 1.18 in assay [16]; 0.616 in [17]; 1.36 in assay [18]. Further, the PBM binding z-score worked out at 0.203 in assay [19] and 1.2 in assay [20].
On to TCTTGTAGATCAAAGGTTAAGGAAGCCGAAGCCT, for which the PBM binding z-score in assay [1] was 1.76; in assay [2] it was 1.94; in assay [3] it was 0.12; in assay [4] it was 1.9; in [5] it was -0.272; in assay [6], 4.8. In addition, the PBM binding z-score in assay [7] was 7.91; in assay [8], 7.99; in assay [9] it was 7.63; in assay [10] it was 8.41; in assay [11] it was 2.14; in [12] it was 3.75. Besides, the PBM binding z-score is 1.3 in assay [13]; 0.543 in assay [14]; 1.02 in [15]; 2.01 in assay [16]; -0.532 in assay [17]; 2.9 in assay [18]. Besides, the PBM binding z-score in assay [19] stood at 0.593; in assay [20], 2.11.
Turning to TTACCATGGTGAAGGTCGTTGATCCCTCTGTAGA, the PBM binding z-score in assay [1] is 1.59; in assay [2], 1.54; in assay [3], -0.212; in [4] it was 1.35; in [5], -0.704; in assay [6], 1.64. Moreover, the PBM binding z-score in [7] was 1.06; in assay [8], 2.74; in assay [9], 1.09; in [10] it was 2.44; in [11] it was -0.0288; in [12], 0.772. In addition, the PBM binding z-score in assay [13] is -0.132; in assay [14] it was -0.462; in [15] it was 0.317; in assay [16] it was 1.1; in assay [17], 0.0781; in [18], 0.942. Besides, the PBM binding z-score in [19] is -0.727; in assay [20], 0.811.
With TCTCGGAGGATACGAAGGTCAGAGCTTTCCAGAG, the PBM binding z-score in [1] was 0.399; in [2], 0.672; in assay [3], -0.0784; in assay [4], 0.653; in [5], -1.33; in [6] it was 1.55. Moreover, the PBM binding z-score came out at 0.177 in assay [7]; 1.23 in [8]; 1.89 in [9]; 1.51 in assay [10]; 1.14 in assay [11]; 0.245 in assay [12]. Further, the PBM binding z-score in [13] is -1.41; in assay [14], -1.19; in assay [15], 0.218; in [16], 1.09; in assay [17], -0.447; in assay [18], 1.64. Besides, the values for the PBM binding z-score in assay [19] and in assay [20] were -0.378 and 2.33, respectively.
In the case of GCGACTGGGGCATCAGCAGGTTACCTTAACTTAA, the PBM binding z-score in assay [1] is -0.0462; in [2], -0.17; in assay [3], -0.509; in [4], 0.761; in [5], -0.96; in assay [6], 1.16. For the same sequence, the PBM binding z-score in [7] was 0.496; in assay [8] it was 0.878; in assay [9], -0.313; in assay [10], 0.578; in assay [11] it was 3.64; in assay [12] it was 3.03. In addition, the PBM binding z-score in assay [13] is -1.1; in assay [14], -0.949; in assay [15], 0.152; in assay [16], 0.367; in [17], -0.375; in assay [18], 0.558. In addition, the PBM binding z-score in assay [19] is -0.549; in assay [20] it was 0.828.
